Laboratory results from ChEMBL document CHEMBL1201862, “PubChem BioAssay data set” (2004).
Hit rate of the full screen: of about 57,000 sequences, about 3,700 (6.5%) were called active. No stated cut-off is given here; in the data, active = GI50 up to about 1.1 µM and inactive = higher. These entries were drawn from the full list. Results with a measured potency or affinity are listed apart.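 Five concentrations, 48 hours, 96-well plates. Here, GI50 denotes the concentration required for 50% inhibition of growth.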

Test system: IGROV-1
Experiment: NCI tumour cell line growth inhibition, 48 h

| Substance | GI50 |
| --- | --- |
| [Bis(aminomethyl)pentamethylenesilane]dichloropaltinum(II), CHEMBL2146202 | 41.9 µM |
| [Bis(aminomethyl)pentamethylenesilane]tetrachloropaltinum(IV), CHEMBL2146204 | 10.5 µM |
| CISPLATIN, CHEMBL11359 | 2.02 µM |
| mu-(1,7-nanodiamine-N,N')bis-(cis-aminedichloroplatimum (II)), CHEMBL2146215 | 29 µM |
| [Bis(aminomethyl)tetramethylenesilane]dichloropaltinum(II), CHEMBL2146205 | 36.8 µM |
| [Bis(aminomethyl)dimethylsilane]dichloroplatinum (II), CHEMBL2146201 | > 100 µM |
| [Bis(aminomethyl)diethylsilane]tetrachloroplatinum(IV), CHEMBL2146203 | 15.5 µM |
| [Bis(aminomethyl)ethylmethylsilane]tetrachloroplatinum(IV), CHEMBL2146192 | 16 µM |
| cis-Bis[[(trimethylsilyl)methyl]amino]tetrachloroplatinum(IV), CHEMBL2146191 | 15.4 µM |
| [Bis(aminomethyl)dimethylsilane]tetrachloroplatinum(IV), CHEMBL2146190 | 15.4 µM |
| [Bis(aminomethyl)tetramethylenesilane]tetrachloropaltinum(IV), CHEMBL2146189 | 6.1 µM |
